This is part of a sample that, as a whole, favours compounds with a hit. Of some 83,000 tested, about 20% had one in any assay.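 Percent growth is the endpoint: 0 to 100 indicates growth inhibition (40 means 60% inhibition), 0 means no net growth, and negative values indicate cell death.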 The source made the active and inactive calls. Rule for the calls: active = growth percent below 10; inactive = the rest.
Assays:
Test in all cases: NCI-60 one-dose screen, 48 h (100 = growth as untreated, 0 = no growth, -100 = all killed)
Details in all cases: 10 µM unless noted
SK-MEL-2 melanoma = tested on: SK-MEL-2 melanoma
EKVX NSCLC = tested on: EKVX NSCLC
SN12C renal = tested on: SN12C renal
UO-31 renal = tested on: UO-31 renal
TK-10 renal = tested on: TK-10 renal
ACHN renal = tested on: ACHN renal
CAKI-1 renal = tested on: CAKI-1 renal
CCRF-CEM leukemia = tested on: CCRF-CEM leukemia
MOLT-4 leukemia = tested on: MOLT-4 leukemia
SR leukemia = tested on: SR leukemia
RPMI-8226 leukemia = tested on: RPMI-8226 leukemia
OVCAR-8 ovarian = tested on: OVCAR-8 ovarian
OVCAR-5 ovarian = tested on: OVCAR-5 ovarian
OVCAR-4 ovarian = tested on: OVCAR-4 ovarian
SK-OV-3 ovarian = tested on: SK-OV-3 ovarian
IGROV1 ovarian = tested on: IGROV1 ovarian
OVCAR-3 ovarian = tested on: OVCAR-3 ovarian
HS 578T breast = tested on: HS 578T breast
NCI/ADR-RES ovarian = tested on: NCI/ADR-RES ovarian
A498 renal = tested on: A498 renal

Measured: growth

O=S(=O)(NCCCNc1cc(-c2cn(-c3ccccc3)nc2-c2cccc(O)c2)ccn1)c1ccc(C(F)(F)F)cc1
inactive: SK-MEL-2 melanoma 72.7% | EKVX NSCLC 40.8% | SN12C renal 50.1% | UO-31 renal 24.9% | TK-10 renal 77.7% | ACHN renal 31.5% | CAKI-1 renal 34.7% | CCRF-CEM leukemia 30.2% | MOLT-4 leukemia 16% | RPMI-8226 leukemia 15.4% | OVCAR-8 ovarian 53% | OVCAR-5 ovarian 57.8% | OVCAR-4 ovarian 45.1% | SK-OV-3 ovarian 54.8% | IGROV1 ovarian 58.9% | OVCAR-3 ovarian 49.6% | HS 578T breast 22.6% | NCI/ADR-RES ovarian 35%
active: SR leukemia 8.04%

COc1ccc(/C(=N\O)c2cc(OC)c(OC)c(OC)c2)c(OC)c1N
inactive: SK-MEL-2 melanoma 35.1% | EKVX NSCLC 47.3% | SN12C renal 44.4% | UO-31 renal 50.3% | ACHN renal 40.5% | CAKI-1 renal 28.1% | CCRF-CEM leukemia 12.6% | MOLT-4 leukemia 24.1% | OVCAR-8 ovarian 18% | OVCAR-5 ovarian 47.8% | OVCAR-4 ovarian 42.9% | SK-OV-3 ovarian 43% | NCI/ADR-RES ovarian 18.2%
active: TK-10 renal 9.72% | A498 renal -19.3% | OVCAR-3 ovarian -25.1% | HS 578T breast 7.51%

CCN(CC)S(=O)(=O)c1ccc2[nH]c(=O)cc(C(=O)Nc3ccc(OC)cc3OC)c2c1
inactive: SK-MEL-2 melanoma 88.8% | EKVX NSCLC 166% | SN12C renal 108% | UO-31 renal 108% | TK-10 renal 115% | ACHN renal 103% | CAKI-1 renal 120% | CCRF-CEM leukemia 92.6% | MOLT-4 leukemia 99.7% | RPMI-8226 leukemia 108% | OVCAR-8 ovarian 109% | OVCAR-5 ovarian 100% | OVCAR-4 ovarian 115% | SK-OV-3 ovarian 108% | IGROV1 ovarian 34.4% | OVCAR-3 ovarian 118% | HS 578T breast 103% | NCI/ADR-RES ovarian 99.6%

O=S(=O)(NCCNc1cc(-c2cn(-c3ccccc3)nc2-c2ccccc2)ccn1)c1ccc(F)cc1
inactive: SK-MEL-2 melanoma 108% | EKVX NSCLC 71.3% | SN12C renal 92.8% | UO-31 renal 60.7% | TK-10 renal 114% | ACHN renal 93% | CAKI-1 renal 66.1% | CCRF-CEM leukemia 83.4% | MOLT-4 leukemia 70.1% | SR leukemia 79.3% | RPMI-8226 leukemia 72.5% | OVCAR-8 ovarian 83% | OVCAR-5 ovarian 106% | OVCAR-4 ovarian 85.6% | SK-OV-3 ovarian 92.1% | IGROV1 ovarian 98% | OVCAR-3 ovarian 94.7% | HS 578T breast 87.3% | NCI/ADR-RES ovarian 81.3%

O=C1CCCCC=C1C[N+](=O)[O-]
inactive: SK-MEL-2 melanoma 102% | EKVX NSCLC 103% | SN12C renal 95.7% | UO-31 renal 53.5% | TK-10 renal 107% | ACHN renal 75.8% | CAKI-1 renal 76% | CCRF-CEM leukemia 54.2% | MOLT-4 leukemia 42.5% | RPMI-8226 leukemia 60.6% | OVCAR-8 ovarian 86.8% | OVCAR-5 ovarian 104% | OVCAR-4 ovarian 94.9% | SK-OV-3 ovarian 99.1% | IGROV1 ovarian 91.6% | OVCAR-3 ovarian 61% | HS 578T breast 107% | NCI/ADR-RES ovarian 101%
active: SR leukemia 2.57%

C#CCN1C(=O)/C(=c2\sc3n(c2=O)C2C(NN=3)N(CC)C(=O)N2CC)c2ccccc21 (stereo unspecified)
inactive: SK-MEL-2 melanoma 45.1% | EKVX NSCLC 64.9% | SN12C renal 32.4% | UO-31 renal 40.1% | TK-10 renal 39.7% | ACHN renal 19.8% | CAKI-1 renal 23.5% | MOLT-4 leukemia 20.9% | SR leukemia 10.1% | RPMI-8226 leukemia 18.6% | OVCAR-8 ovarian 25.4% | OVCAR-5 ovarian 33.5% | OVCAR-4 ovarian 47.5% | IGROV1 ovarian 27.6%
active: A498 renal -33.8% | OVCAR-3 ovarian -13.6% | HS 578T breast -5.36% | NCI/ADR-RES ovarian -4.94%

CCN1C(=O)N(CC)C2C1NN=c1s/c(=C\c3cccc(F)c3)c(=O)n12 (stereo unspecified)
inactive: SK-MEL-2 melanoma 51.5% | EKVX NSCLC 64.3% | SN12C renal 31.5% | UO-31 renal 50.8% | TK-10 renal 61.8% | ACHN renal 29.1% | CAKI-1 renal 40.8% | MOLT-4 leukemia 19.1% | OVCAR-8 ovarian 21.2% | OVCAR-5 ovarian 55.6% | OVCAR-4 ovarian 44.1% | SK-OV-3 ovarian 72.3% | IGROV1 ovarian 29.9% | HS 578T breast 17.9%
active: A498 renal -15.3% | SR leukemia 4.36% | RPMI-8226 leukemia -0.526% | OVCAR-3 ovarian -2.21% | NCI/ADR-RES ovarian 5.73%

CCN1C(=S)N(CC)C2Nn3c(s/c(=C4\C(=O)N(C)c5ccccc54)c3=O)=NC21 (stereo unspecified)
inactive: SK-MEL-2 melanoma 70.4% | EKVX NSCLC 54.6% | SN12C renal 51.3% | UO-31 renal 37.2% | TK-10 renal 96.9% | ACHN renal 52.5% | CAKI-1 renal 30.8% | MOLT-4 leukemia 61.8% | SR leukemia 22.6% | RPMI-8226 leukemia 36.8% | OVCAR-8 ovarian 54.5% | OVCAR-5 ovarian 67.5% | OVCAR-4 ovarian 47.5% | IGROV1 ovarian 53.3% | OVCAR-3 ovarian 20.2% | HS 578T breast 48.8%
active: A498 renal -8.5% | NCI/ADR-RES ovarian 6.63%

COc1ccc(/C=C2\Oc3cc(OCCN4CCCC4)ccc3C2=O)c(OC)c1
inactive: SK-MEL-2 melanoma 101% | EKVX NSCLC 98.1% | SN12C renal 92.2% | UO-31 renal 81.2% | TK-10 renal 115% | ACHN renal 95.7% | CAKI-1 renal 92.4% | A498 renal 88.5% | MOLT-4 leukemia 86.7% | SR leukemia 19.6% | RPMI-8226 leukemia 33.9% | OVCAR-8 ovarian 96.2% | OVCAR-5 ovarian 90.3% | OVCAR-4 ovarian 97.6% | SK-OV-3 ovarian 110% | IGROV1 ovarian 99.3% | OVCAR-3 ovarian 93.8% | HS 578T breast 98.5% | NCI/ADR-RES ovarian 91.9%

O=C1CCC/C=C\C[C@H]2C=CC(=O)/C2=C/C[C@H](C/C=C\CC(F)(F)F)O1
active: SK-MEL-2 melanoma -20.9% | EKVX NSCLC -17.7% | SN12C renal -6.43% | UO-31 renal -93% | TK-10 renal -33.6% | ACHN renal -84.8% | A498 renal -75.2% | MOLT-4 leukemia -0.696% | SR leukemia 4.02% | RPMI-8226 leukemia -4.51% | OVCAR-5 ovarian -6.91% | SK-OV-3 ovarian -7.52% | IGROV1 ovarian -25.8% | OVCAR-3 ovarian -69.7% | NCI/ADR-RES ovarian 8.83%
inactive: CAKI-1 renal 16% | OVCAR-8 ovarian 10.4% | OVCAR-4 ovarian 20.6% | HS 578T breast 23.2%

COc1cccc2cc(-c3cc4ccccc4[nH]3)c(=NC(=O)c3ccc(Cl)cc3)oc12
inactive: SK-MEL-2 melanoma 83.3% | EKVX NSCLC 77.9% | SN12C renal 83.8% | UO-31 renal 58.4% | TK-10 renal 96.6% | ACHN renal 51.5% | CAKI-1 renal 53.8% | A498 renal 64.9% | MOLT-4 leukemia 61.5% | SR leukemia 62.7% | RPMI-8226 leukemia 76.1% | OVCAR-8 ovarian 53.8% | OVCAR-5 ovarian 85.9% | OVCAR-4 ovarian 66.8% | IGROV1 ovarian 53.7% | OVCAR-3 ovarian 67% | HS 578T breast 70.8% | NCI/ADR-RES ovarian 53%

COc1ccc(NC(=S)/N=c2\oc3c(OC)cccc3cc2-c2cc3ccccc3[nH]2)cc1
inactive: SK-MEL-2 melanoma 90.2% | EKVX NSCLC 79.6% | SN12C renal 84.7% | UO-31 renal 95.2% | TK-10 renal 96% | ACHN renal 44.8% | CAKI-1 renal 28.3% | A498 renal 87.9% | MOLT-4 leukemia 99.1% | SR leukemia 103% | RPMI-8226 leukemia 105% | OVCAR-8 ovarian 54.8% | OVCAR-5 ovarian 91.5% | OVCAR-4 ovarian 56.4% | SK-OV-3 ovarian 69.4% | IGROV1 ovarian 63.1% | OVCAR-3 ovarian 79.7% | NCI/ADR-RES ovarian 56.7%

C=C1C(=O)O[C@H]2[C@H]1CC/C(Cn1cc(-c3ccccc3C(F)(F)F)nn1)=C\CC[C@@]1(C)O[C@@H]21
active: SK-MEL-2 melanoma -42.2% | EKVX NSCLC -78.6% | SN12C renal -35.3% | UO-31 renal -94.5% | TK-10 renal -50.1% | ACHN renal -85.4% | CAKI-1 renal -48.8% | CCRF-CEM leukemia -28.5% | MOLT-4 leukemia -11.7% | SR leukemia 2.59% | RPMI-8226 leukemia -29.4% | OVCAR-8 ovarian -27.1% | OVCAR-5 ovarian -18.6% | OVCAR-4 ovarian -19% | IGROV1 ovarian -21.4% | OVCAR-3 ovarian -93.8%
inactive: SK-OV-3 ovarian 79.1% | HS 578T breast 39.1% | NCI/ADR-RES ovarian 19.6%

CCCCCCCC/C=C\CCCCCCCCOc1ccccc1CCOP(=O)(O)OCC[N+](C)(C)C
active: TK-10 renal 1.11% | RPMI-8226 leukemia -0.933% | IGROV1 ovarian 9.7%
inactive: SK-MEL-2 melanoma 84.6% | EKVX NSCLC 91.7% | SN12C renal 70.1% | UO-31 renal 65% | ACHN renal 80.6% | CAKI-1 renal 26.9% | A498 renal 82.7% | MOLT-4 leukemia 11.5% | SR leukemia 42.4% | OVCAR-8 ovarian 60.3% | OVCAR-5 ovarian 85.1% | OVCAR-4 ovarian 80.3% | OVCAR-3 ovarian 56.4% | HS 578T breast 88% | NCI/ADR-RES ovarian 98.4%

Clc1nc(Cl)c2ncn(C/C=C/Cn3cnc4c(Cl)nc(Cl)nc43)c2n1
active: UO-31 renal 5.99% | CAKI-1 renal -60% | SR leukemia -14.2% | RPMI-8226 leukemia -17.3% | OVCAR-8 ovarian 7.73%
inactive: SK-MEL-2 melanoma 96.5% | EKVX NSCLC 86.6% | SN12C renal 96.5% | TK-10 renal 79.9% | ACHN renal 90% | CCRF-CEM leukemia 18.2% | MOLT-4 leukemia 80.8% | OVCAR-5 ovarian 112% | OVCAR-4 ovarian 94.6% | SK-OV-3 ovarian 103% | OVCAR-3 ovarian 60.5% | HS 578T breast 46.3%

CCCCCCOc1ccc(C2(Cl)c3ccccc3N(C)c3ccccc32)cc1
inactive: SK-MEL-2 melanoma 42.3% | EKVX NSCLC 58.5% | SN12C renal 52.4% | UO-31 renal 67.8% | TK-10 renal 76.7% | ACHN renal 61% | CAKI-1 renal 61.7% | A498 renal 86.6% | CCRF-CEM leukemia 89.2% | MOLT-4 leukemia 74% | OVCAR-8 ovarian 38.7% | OVCAR-5 ovarian 107% | OVCAR-4 ovarian 41.3% | SK-OV-3 ovarian 60.7% | OVCAR-3 ovarian 32.1% | HS 578T breast 54.7% | NCI/ADR-RES ovarian 52.3%

CC(C)C(C(=O)CCN(C)C)c1ccc(Cl)cc1 (stereo unspecified)
inactive: SK-MEL-2 melanoma 98.4% | EKVX NSCLC 103% | SN12C renal 95.4% | UO-31 renal 93.3% | TK-10 renal 101% | ACHN renal 101% | CAKI-1 renal 102% | CCRF-CEM leukemia 90.6% | MOLT-4 leukemia 76.5% | SR leukemia 84% | RPMI-8226 leukemia 67.5% | OVCAR-8 ovarian 93.3% | OVCAR-5 ovarian 115% | OVCAR-4 ovarian 109% | SK-OV-3 ovarian 85.2% | IGROV1 ovarian 105% | OVCAR-3 ovarian 108% | HS 578T breast 101% | NCI/ADR-RES ovarian 106%
